Compounds with a hit are over-represented: about 2% of the library has one in this group of screens.
LDHA block: LDHA (human) enzyme inhibition; activity change, % (values are at about 110 or 230 µM); P00338; actives 0.15% (n = 480,000); purified LDHA, NADH/diaphorase-resazurin fluorescence; active compounds read low; in the data active = activity change below about -30%; inconclusive = mostly about -25% to -30%
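LDH5 2 nM; NADH 0.06 mM, pyruvate 0.2 mM; 200 mM Tris pH 7.4, EDTA, Tween-20; 5 min RT. Detection: diaphorase 0.133 mg/mL + resazurin 37 µM, fluorescence ex540/em590 at 0 and 20 min; normalized to enzyme-free and DMSO wells.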
TDP43 rescue: TDP-43 toxicity inhibition in yeast | TDP-43 expressing yeast growth rescue, BacTiter-Glo, 24 h | Potency, µM (doses to about 46.1 µM), usual class: activators | actives 1.8% (n = 410,000); also: nearly all actives have a fitted effect of over 50% in size
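Growth rescue of TDP-43-toxic yeast measured as ATP luminescence (BacTiter-Glo). Cells grown to mid-log in raffinose, induced in galactose at OD600=0.02, exposed to compound 24 hr at 30 deg C.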
Abeta rescue: compounds reversing amyloid beta toxicity in yeast; Potency, µM (top dose mostly 46.1 µM), usual class: activators; actives 0.063% (n = 410,000); yeast expressing A-beta42, growth rescue, OD600, 48 h; response scale: 0% DMSO, 100% iron-clioquinol control; also: nearly all actives have a fitted effect of over 55% in size
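Yeast growth medium received pinned compounds, then yeast cells expressing toxic A-beta were added; plates incubated at 30 C for 48 hr. Growth read as absorbance at 600 nm, normalized to DMSO and equimolar FeCl3 plus clioquinol controls.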
mIDH1 inhibitor: inhibitors of human mutant IDH1 R132H | O75874 | IDH1-R132H enzyme, NADPH consumption, diaphorase/resazurin fluorescence | Potency, µM (doses to about 76.6 µM), actives largely listed as inhibitors | actives 0.093% (n = 390,000) | AID 602179; also: nearly all actives have a fitted effect of over 65% in size
Target sequence (O75874 whole entry R132H, stated change not applied): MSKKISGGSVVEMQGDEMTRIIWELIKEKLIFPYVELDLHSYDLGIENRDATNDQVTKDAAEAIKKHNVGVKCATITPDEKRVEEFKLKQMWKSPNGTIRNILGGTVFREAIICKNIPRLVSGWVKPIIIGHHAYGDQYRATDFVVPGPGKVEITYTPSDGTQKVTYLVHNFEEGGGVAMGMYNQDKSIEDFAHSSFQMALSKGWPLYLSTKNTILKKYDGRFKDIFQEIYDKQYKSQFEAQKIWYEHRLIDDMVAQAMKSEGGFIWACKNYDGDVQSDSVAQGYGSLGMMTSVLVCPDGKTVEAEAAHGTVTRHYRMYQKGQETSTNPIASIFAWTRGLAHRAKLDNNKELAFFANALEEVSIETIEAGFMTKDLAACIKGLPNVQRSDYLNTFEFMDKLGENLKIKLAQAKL
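IDH1-R132H (0.5 ug/mL) preincubated 30 min with compound, then NADPH (0.016 mM) and alpha-KG (2 mM) added; 80 min at RT, pH 7.5. Remaining NADPH coupled via diaphorase/resazurin to fluorescence (540/590 nm); concentration-response curves normalized to no-enzyme control.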
aSyn yeast inh: inhibitors of alpha-synuclein toxicity in yeast | Yeast expressing alpha-synuclein, growth rescue, BacTiter-Glo, 24 h | AID 652106 | actives 0.14% (n = 370,000) | Potency, µM (series often up to 46.1 µM), most hits filed as activators; also: nearly all actives have a fitted effect of over 65% in size
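Screening used galactose-induced yeast with toxic alpha-synuclein levels, exposed to compound for 24 hr at 30 deg C. Cell growth, read with BacTiter-Glo luminescence, gave the measured signal.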
FUS yeast rescue: FUS proteinopathy suppression in yeast. actives 0.24% (n = 390,000). S. cerevisiae FUS-expressing, growth rescue, OD600, 24 h. Potency, µM (highest dose often 76.6 µM), hits mostly activators; also: nearly all actives have a fitted effect of over 55% in size
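Absorbance at 600 nm, taken 24hr after compound addition, measured rescue of FUS-yeast growth at 30C. Induction used 2% galactose with seeding at OD 0.005. Controls: CP55940 from 92uM final, DMSO only.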
Large screens that a line does not name were inactive. Unless noted, calls follow the shape of the dose curve; as a rule, active = well fitted curve in the direction sought with a large enough effect; inconclusive = small, poorly fitted or top-dose-only effect, or another doubt; inactive = no such curve, though single readings can be large; an effect the other way counts as inactive or inconclusive.

S=C(Nc1ccccc1)N1CCc2ccccc21	TDP43 rescue 12.6µM, Abeta rescue inconclusive
COc1cccc(Oc2nnnn2-c2ccccc2)c1	TDP43 rescue 13µM (no result: aSyn yeast inh)
CCN1C(=O)[C@@H]2[C@@H](c3ccc(-c4ccc(OC)cc4)cc3)N3CCCC[C@@]3(C(=O)OC)[C@@H]2C1=O	none
Cc1nc(C)c(-c2ccc(SCC(=O)Nc3ccccc3)nn2)s1	none
CCN(CC)C(=O)c1cccc(-c2csc(C(C)(O)c3ccc(F)c(F)c3)n2)c1 (configuration not stated)	TDP43 rescue 14.1µM, FUS yeast rescue inconclusive (no result: mIDH1 inhibitor)
CCCC(=O)Nc1ccc2oc(-c3cccc(Cl)c3)nc2c1	none (no result: TDP43 rescue, Abeta rescue, mIDH1 inhibitor, aSyn yeast inh, FUS yeast rescue)
COc1ccc(NCc2cc3cc4c(cc3n(CC(=O)Nc3ccc(C)cc3)c2=O)OCO4)cc1	FUS yeast rescue 14.1µM
O=C(CSc1ccccc1)NCCc1ccc(F)cc1	none
COc1cccc(-c2cc3nc(-c4ccccc4)cc(N4CCN(C(=O)c5ccoc5)CC4)n3n2)c1	TDP43 rescue 16µM, FUS yeast rescue inconclusive
CCCC(=O)N1CCC1(C)C(=O)Nc1ccc(C)c(C)c1 (configuration not stated)	none (no result: mIDH1 inhibitor)
O=C(NC1CC1)C1(c2ccc(Br)cc2)CCCC1	none (no result: TDP43 rescue, Abeta rescue, mIDH1 inhibitor, aSyn yeast inh, FUS yeast rescue)
COC(=O)c1ccccc1NC(=O)c1ccc2c(c1)CC(C)O2 (configuration not stated)	TDP43 rescue 13µM
Cc1ccc(-c2cc(C(=O)O)c3cc(Cl)ccc3n2)s1	none (no result: TDP43 rescue, Abeta rescue, mIDH1 inhibitor, aSyn yeast inh, FUS yeast rescue)
CC(O)(c1cccc(F)c1)c1nc(-c2cccc(C(=O)O)c2)cs1 (configuration not stated)	TDP43 rescue 35.5µM (no result: mIDH1 inhibitor)
Cc1ccc(N(CC(=O)N2CCC(C(N)=O)CC2)S(=O)(=O)c2ccc(Cl)cc2)cc1C	none (no result: TDP43 rescue, Abeta rescue, mIDH1 inhibitor, aSyn yeast inh, FUS yeast rescue)
CCCc1nc(SC)ncc1C(=O)N1CCN(c2ccc(Cl)cc2)CC1	TDP43 rescue 35µM (no result: aSyn yeast inh)
CCN1C(=O)[C@H]2[C@@H](c3ccc(-c4ccccc4)cc3)N3CCCC[C@@]3(C(=O)OC)[C@H]2C1=O	TDP43 rescue 35µM, FUS yeast rescue inconclusive
CN1CCN(Cc2cc(=O)oc3cc(-c4ccccc4)c(O)cc23)CC1	none (no result: TDP43 rescue, Abeta rescue, mIDH1 inhibitor, aSyn yeast inh, FUS yeast rescue)
c1ccc(-n2nnnc2Oc2ccc(-n3ccnc3)cc2)cc1	none
Clc1ccc(OCCN2CCOCC2)cc1	none
O=C(CSc1ncnc2sc3c(c12)CCC3)Nc1ncc(C(F)(F)F)cc1Cl	none (no result: TDP43 rescue, Abeta rescue, mIDH1 inhibitor, aSyn yeast inh, FUS yeast rescue)
COC(=O)c1cccc(NC(=O)c2ccc(OC)c(Cl)c2)c1	TDP43 rescue 11µM
CCOC(=O)CN1C(c2ccc(O)cc2)Nc2ccc(Br)cc2C1c1ccccc1 (configuration not stated)	TDP43 rescue 20µM (no result: FUS yeast rescue)
CC(C)(C)C(c1nc2ccccc2[nH]1)n1c(-c2cccc(S(C)(=O)=O)c2)nc2ccccc21 (configuration not stated)	none (no result: mIDH1 inhibitor)
CCCCCCCNC(=O)C1(CC2CC(c3cccc(Br)c3)=NO2)CCN(C(=O)C2(C)CC2)CC1 (configuration not stated)	FUS yeast rescue inconclusive
CCN(Cc1ccc2c(c1)OCO2)C(=O)c1cc(=O)c2cc(C)ccc2o1	none (no result: TDP43 rescue, Abeta rescue, mIDH1 inhibitor, aSyn yeast inh, FUS yeast rescue)
CC(C)(C)C(c1nc2ccccc2[nH]1)n1c(-c2cc(Cl)cc(Cl)c2)nc2ccccc21 (configuration not stated)	TDP43 rescue 35µM, Abeta rescue inconclusive (no result: mIDH1 inhibitor)
COc1ccc(NC(=O)c2cc3ccccc3o2)cc1OC	TDP43 rescue 13µM
C/C(=N\Nc1ccc([N+](=O)[O-])cc1)c1cccc(N)c1	TDP43 rescue 14µM
COc1ccc(-c2csc(C(C)(O)c3cccc(F)c3)n2)cc1OC (configuration not stated)	TDP43 rescue 35.5µM (no result: mIDH1 inhibitor)
CC1Cc2cc(C(=O)O)ccc2O1 (configuration not stated)	TDP43 rescue inconclusive
Cc1cccnc1NC(=S)Nc1ncccc1C	none
Cc1nc2ccccc2nc1SC(C)C(=O)NCC(C)C (configuration not stated)	none (no result: TDP43 rescue, Abeta rescue, mIDH1 inhibitor, aSyn yeast inh, FUS yeast rescue)
CCCN1C(=O)/C(=C/c2ccc3c(c2)OCO3)NC1=S	TDP43 rescue 14.1µM, Abeta rescue inconclusive
Cc1ccc(NC(=O)c2cc(=O)c3ccccc3o2)cc1C	none (no result: TDP43 rescue, Abeta rescue, mIDH1 inhibitor, aSyn yeast inh, FUS yeast rescue)
CCCCn1c(NC(=O)c2ccccc2)nc2ccccc21	TDP43 rescue inconclusive, aSyn yeast inh 25µM
CCc1ccc(NC(=O)c2sc3nc4c(cc3c2N)CN(C(C)C)CC4)cc1	none (no result: TDP43 rescue, Abeta rescue, mIDH1 inhibitor, aSyn yeast inh, FUS yeast rescue)
CN(C)S(=O)(=O)N1CC=C(c2c[nH]c3ccccc23)CC1	none (no result: TDP43 rescue, Abeta rescue, mIDH1 inhibitor, aSyn yeast inh, FUS yeast rescue)
O=c1c(Cl)c(N2CCN(Cc3nc(-c4ccsc4)no3)CC2)cnn1-c1ccccc1	none (no result: TDP43 rescue, Abeta rescue, mIDH1 inhibitor, aSyn yeast inh, FUS yeast rescue)
